Source: ChEMBL document CHEMBL1961873, “Compounds: GSK PKIS; Assays: Nanosyn kinase panel” (2012)

Experiments:
[1] = target: T1, 3-phosphoinositide-dependent protein kinase 1 (Homo sapiens) (UniProt O15530); details: at 0.1 µM;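 also: values are mean inhibition of PDK1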
T1 sequence (whole entry): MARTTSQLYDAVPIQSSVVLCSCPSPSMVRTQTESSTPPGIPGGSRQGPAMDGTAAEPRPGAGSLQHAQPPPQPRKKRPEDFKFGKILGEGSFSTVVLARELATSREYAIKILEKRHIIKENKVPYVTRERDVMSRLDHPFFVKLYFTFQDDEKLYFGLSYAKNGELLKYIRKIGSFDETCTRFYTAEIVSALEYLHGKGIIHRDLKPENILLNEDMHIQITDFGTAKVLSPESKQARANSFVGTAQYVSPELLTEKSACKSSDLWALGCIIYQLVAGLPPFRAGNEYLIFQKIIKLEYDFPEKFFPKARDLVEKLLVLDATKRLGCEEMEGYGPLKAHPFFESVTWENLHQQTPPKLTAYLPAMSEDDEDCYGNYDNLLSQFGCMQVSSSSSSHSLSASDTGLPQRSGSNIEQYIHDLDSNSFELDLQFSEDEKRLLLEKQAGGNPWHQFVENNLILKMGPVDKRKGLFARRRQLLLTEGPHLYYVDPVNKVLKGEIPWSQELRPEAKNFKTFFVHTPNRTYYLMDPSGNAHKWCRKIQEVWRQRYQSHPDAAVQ

[2] = target: cAMP-dependent protein kinase catalytic subunit alpha (Homo sapiens) (UniProt P17612); details: at 0.1 µM
[3] = target: cAMP-dependent protein kinase catalytic subunit alpha (Homo sapiens) (UniProt P17612); details: at 1 µM
[4] = target: Protein kinase C alpha type (Homo sapiens) (UniProt P17252); details: at 0.1 µM
[5] = target: Protein kinase C alpha type (Homo sapiens) (UniProt P17252); details: at 1 µM
[6] = target: Protein kinase C beta type (Homo sapiens) (UniProt P05771); details: at 0.1 µM
[7] = target: Protein kinase C beta type (Homo sapiens) (UniProt P05771); details: at 1 µM
[8] = target: Protein kinase C eta type (Homo sapiens) (UniProt P24723); details: at 0.1 µM
[9] = target: Protein kinase C eta type (Homo sapiens) (UniProt P24723); details: at 1 µM
[10] = target: Protein kinase C gamma type (Homo sapiens) (UniProt P05129); details: at 0.1 µM
[11] = target: Protein kinase C gamma type (Homo sapiens) (UniProt P05129); details: at 1 µM
[12] = target: T2, Protein kinase C iota type (Homo sapiens) (UniProt P41743); details: at 0.1 µM
T2 sequence (whole entry): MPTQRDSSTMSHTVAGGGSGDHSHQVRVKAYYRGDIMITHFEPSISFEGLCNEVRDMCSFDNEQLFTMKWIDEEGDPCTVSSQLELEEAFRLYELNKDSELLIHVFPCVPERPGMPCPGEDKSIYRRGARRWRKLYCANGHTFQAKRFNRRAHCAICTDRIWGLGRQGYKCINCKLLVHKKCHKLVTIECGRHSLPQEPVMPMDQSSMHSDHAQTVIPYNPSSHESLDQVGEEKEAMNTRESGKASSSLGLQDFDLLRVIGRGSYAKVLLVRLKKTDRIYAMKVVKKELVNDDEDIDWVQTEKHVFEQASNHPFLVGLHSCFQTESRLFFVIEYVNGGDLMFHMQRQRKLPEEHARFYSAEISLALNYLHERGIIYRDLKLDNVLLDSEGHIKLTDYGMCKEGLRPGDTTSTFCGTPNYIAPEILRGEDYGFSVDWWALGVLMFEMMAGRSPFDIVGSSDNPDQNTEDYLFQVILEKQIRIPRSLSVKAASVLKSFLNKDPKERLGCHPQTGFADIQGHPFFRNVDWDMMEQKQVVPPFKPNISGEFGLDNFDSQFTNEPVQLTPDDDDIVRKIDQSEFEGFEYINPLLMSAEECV

[13] = target: T2, Protein kinase C iota type (Homo sapiens); details: at 1 µM
[14] = target: Protein kinase C theta type (Homo sapiens) (UniProt Q04759); details: at 0.1 µM
[15] = target: Protein kinase C theta type (Homo sapiens) (UniProt Q04759); details: at 1 µM
[16] = target: Protein kinase C beta type (Homo sapiens) (UniProt P05771); details: at 0.1 µM; remark: listed apart in the source
[17] = target: Protein kinase C beta type (Homo sapiens) (UniProt P05771); details: at 1 µM; remark: listed apart in the source
[18] = target: T3, Serine/threonine-protein kinase D1 (Homo sapiens) (UniProt Q15139); details: at 0.1 µM
T3 sequence (whole entry): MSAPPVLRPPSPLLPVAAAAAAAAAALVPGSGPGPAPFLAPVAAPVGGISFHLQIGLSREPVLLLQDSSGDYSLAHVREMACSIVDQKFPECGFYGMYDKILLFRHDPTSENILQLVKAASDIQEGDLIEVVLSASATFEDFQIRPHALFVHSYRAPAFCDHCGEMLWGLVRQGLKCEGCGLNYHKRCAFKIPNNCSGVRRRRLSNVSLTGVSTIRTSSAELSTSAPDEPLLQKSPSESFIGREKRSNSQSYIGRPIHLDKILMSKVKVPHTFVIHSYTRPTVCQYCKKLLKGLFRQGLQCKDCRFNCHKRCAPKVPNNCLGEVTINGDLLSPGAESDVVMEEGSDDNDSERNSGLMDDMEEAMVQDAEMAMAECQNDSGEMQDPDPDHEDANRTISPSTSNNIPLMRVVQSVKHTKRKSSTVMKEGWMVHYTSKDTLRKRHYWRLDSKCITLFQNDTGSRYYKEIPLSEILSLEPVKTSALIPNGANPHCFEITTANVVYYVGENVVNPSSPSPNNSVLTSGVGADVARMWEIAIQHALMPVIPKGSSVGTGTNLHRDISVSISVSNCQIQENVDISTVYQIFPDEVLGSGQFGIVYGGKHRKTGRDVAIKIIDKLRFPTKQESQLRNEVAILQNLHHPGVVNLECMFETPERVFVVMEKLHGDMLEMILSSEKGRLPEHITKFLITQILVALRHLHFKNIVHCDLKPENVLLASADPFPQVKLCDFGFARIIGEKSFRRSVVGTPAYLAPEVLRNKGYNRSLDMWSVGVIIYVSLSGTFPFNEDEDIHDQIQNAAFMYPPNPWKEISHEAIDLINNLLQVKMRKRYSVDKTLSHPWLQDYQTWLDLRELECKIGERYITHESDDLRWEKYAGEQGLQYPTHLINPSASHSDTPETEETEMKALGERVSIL

[19] = target: T3, Serine/threonine-protein kinase D1 (Homo sapiens); details: at 1 µM
[20] = target: T4, Serine/threonine-protein kinase D2 (Homo sapiens) (UniProt Q9BZL6); details: at 0.1 µM;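 also: reported percent inhibition values are means, part of the GSK PKIS kinase panel screen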
T4 sequence (whole entry): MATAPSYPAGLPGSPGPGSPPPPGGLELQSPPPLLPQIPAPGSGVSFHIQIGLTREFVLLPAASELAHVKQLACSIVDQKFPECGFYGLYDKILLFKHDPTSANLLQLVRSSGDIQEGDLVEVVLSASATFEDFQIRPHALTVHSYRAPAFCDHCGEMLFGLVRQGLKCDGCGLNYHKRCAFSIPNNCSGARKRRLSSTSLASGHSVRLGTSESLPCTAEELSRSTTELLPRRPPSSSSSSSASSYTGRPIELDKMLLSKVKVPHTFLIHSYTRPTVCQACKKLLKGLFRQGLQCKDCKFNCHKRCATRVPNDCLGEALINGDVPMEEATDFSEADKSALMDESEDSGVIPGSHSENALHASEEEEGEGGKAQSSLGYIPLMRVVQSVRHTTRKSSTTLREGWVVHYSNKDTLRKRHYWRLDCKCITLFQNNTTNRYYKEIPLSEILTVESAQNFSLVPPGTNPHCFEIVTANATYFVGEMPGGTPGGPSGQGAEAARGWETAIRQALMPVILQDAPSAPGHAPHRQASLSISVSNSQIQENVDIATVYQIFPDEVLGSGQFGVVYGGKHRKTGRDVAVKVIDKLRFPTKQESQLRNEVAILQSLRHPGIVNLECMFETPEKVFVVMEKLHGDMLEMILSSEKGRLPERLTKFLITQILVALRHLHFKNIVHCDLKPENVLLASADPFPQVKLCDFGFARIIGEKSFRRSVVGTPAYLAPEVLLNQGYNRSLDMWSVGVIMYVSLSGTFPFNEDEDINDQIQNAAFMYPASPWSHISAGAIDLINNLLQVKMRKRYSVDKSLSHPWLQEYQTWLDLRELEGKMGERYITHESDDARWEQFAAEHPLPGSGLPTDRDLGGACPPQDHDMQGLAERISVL

Protein kinase C beta type (Homo sapiens), sequence (P05771 2-671 limits assumed): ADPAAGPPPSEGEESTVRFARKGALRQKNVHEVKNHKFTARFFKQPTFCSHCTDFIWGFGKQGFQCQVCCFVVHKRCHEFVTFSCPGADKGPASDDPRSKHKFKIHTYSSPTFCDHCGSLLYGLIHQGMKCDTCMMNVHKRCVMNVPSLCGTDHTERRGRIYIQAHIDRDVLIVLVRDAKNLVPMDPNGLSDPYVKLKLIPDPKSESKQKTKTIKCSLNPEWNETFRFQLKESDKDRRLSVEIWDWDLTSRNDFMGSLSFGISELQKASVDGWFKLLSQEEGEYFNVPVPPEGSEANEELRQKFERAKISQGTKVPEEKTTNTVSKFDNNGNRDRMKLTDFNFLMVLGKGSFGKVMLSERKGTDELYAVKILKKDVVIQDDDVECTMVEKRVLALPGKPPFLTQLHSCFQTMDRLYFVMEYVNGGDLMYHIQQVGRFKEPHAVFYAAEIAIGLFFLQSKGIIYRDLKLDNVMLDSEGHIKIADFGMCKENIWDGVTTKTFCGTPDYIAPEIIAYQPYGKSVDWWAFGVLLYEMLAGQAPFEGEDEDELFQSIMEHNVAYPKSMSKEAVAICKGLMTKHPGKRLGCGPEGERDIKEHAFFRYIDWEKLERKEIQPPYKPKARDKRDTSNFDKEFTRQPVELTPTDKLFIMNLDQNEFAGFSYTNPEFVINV
Protein kinase C eta type (Homo sapiens), sequence (P24723 whole entry): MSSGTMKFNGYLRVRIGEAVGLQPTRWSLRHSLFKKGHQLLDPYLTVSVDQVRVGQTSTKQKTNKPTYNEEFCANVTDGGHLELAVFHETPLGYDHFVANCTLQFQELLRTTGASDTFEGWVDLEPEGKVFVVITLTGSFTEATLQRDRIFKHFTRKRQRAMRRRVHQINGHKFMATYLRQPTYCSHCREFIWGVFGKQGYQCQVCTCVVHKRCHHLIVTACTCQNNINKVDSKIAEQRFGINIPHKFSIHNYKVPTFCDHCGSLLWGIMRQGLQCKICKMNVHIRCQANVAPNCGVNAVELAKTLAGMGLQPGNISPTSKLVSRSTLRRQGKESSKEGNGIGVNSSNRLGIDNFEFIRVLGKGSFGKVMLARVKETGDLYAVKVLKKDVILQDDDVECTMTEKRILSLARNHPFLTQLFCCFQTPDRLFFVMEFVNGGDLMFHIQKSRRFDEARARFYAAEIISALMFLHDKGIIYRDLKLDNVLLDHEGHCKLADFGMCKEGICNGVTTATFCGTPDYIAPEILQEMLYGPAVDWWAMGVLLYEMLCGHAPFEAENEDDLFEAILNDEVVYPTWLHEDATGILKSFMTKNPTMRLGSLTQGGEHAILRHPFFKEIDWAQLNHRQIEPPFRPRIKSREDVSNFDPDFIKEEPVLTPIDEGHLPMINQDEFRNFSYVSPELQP
Protein kinase C theta type (Homo sapiens), sequence (Q04759 whole entry, looked up): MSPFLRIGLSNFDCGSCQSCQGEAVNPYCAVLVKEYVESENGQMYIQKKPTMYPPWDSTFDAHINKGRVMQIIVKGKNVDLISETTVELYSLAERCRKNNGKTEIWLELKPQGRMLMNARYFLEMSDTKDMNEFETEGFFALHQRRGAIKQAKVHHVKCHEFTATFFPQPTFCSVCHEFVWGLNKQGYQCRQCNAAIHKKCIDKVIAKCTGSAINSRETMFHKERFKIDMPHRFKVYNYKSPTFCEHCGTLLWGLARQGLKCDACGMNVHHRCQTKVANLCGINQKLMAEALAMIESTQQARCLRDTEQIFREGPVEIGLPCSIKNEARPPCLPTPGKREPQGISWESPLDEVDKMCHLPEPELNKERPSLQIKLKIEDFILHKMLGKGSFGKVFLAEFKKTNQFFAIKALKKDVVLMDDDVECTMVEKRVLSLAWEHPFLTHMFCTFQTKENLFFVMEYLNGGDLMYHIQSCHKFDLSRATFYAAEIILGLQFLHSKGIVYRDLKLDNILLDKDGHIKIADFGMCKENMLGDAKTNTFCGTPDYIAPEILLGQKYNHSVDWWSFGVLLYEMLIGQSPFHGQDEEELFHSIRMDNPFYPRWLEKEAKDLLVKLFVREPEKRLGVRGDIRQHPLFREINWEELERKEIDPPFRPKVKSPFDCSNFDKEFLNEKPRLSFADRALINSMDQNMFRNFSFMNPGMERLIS

| Structure (SMILES) | inhibition [1] [%] | inhibition [2] [%] | inhibition [3] [%] | inhibition [4] [%] | inhibition [5] [%] | inhibition [6] [%] | inhibition [7] [%] | inhibition [8] [%] | inhibition [9] [%] | inhibition [10] [%] | inhibition [11] [%] | inhibition [12] [%] | inhibition [13] [%] | inhibition [14] [%] | inhibition [15] [%] | inhibition [16] [%] | inhibition [17] [%] | inhibition [18] [%] | inhibition [19] [%] | inhibition [20] [%] |
| --- | --- | --- | --- | --- | --- | --- | --- | --- | --- | --- | --- | --- | --- | --- | --- | --- | --- | --- | --- | --- |
| NS(=O)(=O)c1ccc(N/N=C2\C(=O)Nc3ccc(C(=O)NCCCn4ccnc4)cc32)cc1 | 3.57 | 2.3 | 2.8 | 0.48 | 3.66 | 0.75 | 3.15 | 3.58 | 4.66 | 3.24 | 7.85 | 2 | 1.81 | 2.3 | 6.44 | 2.11 | 4.2 | 5.9 | 22.9 | 7.13 |
| COc1cc2ncn(-c3cc(OCCc4ccccc4)c(C(N)=O)s3)c2cc1OC | 1.29 | 1.37 | -1.08 | 0.95 | 1.14 | 0.05 | -0.8 | -1.3 | 0.58 | 1.89 | 1.47 | 1.14 | 1.71 | 0.51 | -0.63 | 0.9 | 1.22 | 2.65 | 5.06 | 3.79 |
| O=C(Nc1ccc(Oc2ccc3[nH]c(NC(=O)c4ccccc4)nc3c2)cc1)Nc1cc(C(F)(F)F)ccc1F | 1.16 | 1.01 | 1.45 | 0.3 | 1.8 | 0.29 | 3.18 | 1.1 | 4.58 | 3.6 | 3.66 | 1.82 | 0.93 | 1.79 | 2.18 | 1.51 | 4.95 | 2.05 | 3.41 | 3.12 |
| CCc1ccc(Oc2nccc(-c3c(-c4ccc(F)cc4)ncn3C3CCNCC3)n2)cc1 | 1.58 | 25.9 | 75 | 0.98 | 7.86 | 3.94 | 14.9 | 7.26 | 5.32 | -0.16 | 10.9 | 0.16 | 1.79 | 4 | 8.13 | 2.37 | 9.56 | 3.88 | 13 | 4.63 |
| CNC(=O)c1cncc(/C=C/c2c(C)cccc2C)c1 | 2.19 | -2.91 | -3.45 | -2.57 | -1.89 | 1.56 | -0.29 | 3.75 | 1.62 | -0.51 | 0.78 | -1.41 | -1.56 | -0.68 | 0.76 | -0.12 | 1.01 | -2.84 | -2.47 | -2.56 |
| C#Cc1cccc(Nc2ncnc3ccc(OCCCCNCCS(C)(=O)=O)cc23)c1 | 1.83 | -0.23 | -0.04 | -2.51 | 0.29 | 1.6 | 4.77 | 0.97 | 4.94 | 3.27 | 7.74 | 2.69 | 1.19 | 3.71 | 5.27 | 1.93 | 6.61 | 2.59 | 25 | 4.1 |
| NS(=O)(=O)c1ccc(N/N=C2\C(=O)Nc3ccc(-c4cnco4)cc32)cc1 | 2.95 | -3.28 | -2.27 | -4.06 | -1.84 | 1.26 | 0.36 | 3.38 | 1.24 | -1.13 | 4.1 | 1 | 0.97 | 1.05 | 2.96 | 0.38 | 1.12 | -1.79 | 12.6 | -0.15 |
| COc1cc(N2CCN(C(C)C)CC2)ccc1Nc1nc(Nc2ccc(F)cc2C(=O)NC[C@@H](O)CO)c2cc[nH]c2n1 | -0.19 | -1.57 | 0.73 | -2.86 | -2.46 | 1.6 | 4.35 | 4.05 | 7.17 | -2.06 | 7.34 | 2.87 | 0.36 | 3.85 | 6.2 | 1.04 | 2.5 | 1.65 | 13.4 | 3.16 |
| CN(C)CCCNc1nccc(-c2c(-c3ccc(F)cc3)nn3cc(C(F)(F)F)ccc23)n1 | 2.53 | -2.76 | -2.98 | -2.9 | -2.14 | 2.22 | 0.97 | 6.55 | 0.14 | 1.19 | 4.68 | 0.91 | 2.26 | 0.23 | 0.19 | 0.57 | 3.33 | -1.67 | 0.04 | -1.36 |
| NC(=O)c1ccc(Oc2nccc(-c3c(-c4ccc(F)cc4)ncn3C3CCNCC3)n2)cc1 | 1.43 | 8.89 | 43 | 1.16 | 2.25 | 1.04 | 5.96 | 5.08 | 5.97 | 2.56 | 2.68 | 2.53 | 1.91 | 3.83 | 3.82 | 1.9 | 5.22 | 4.57 | 6.71 | 4.04 |
| Fc1ccc(-c2ncn(C3CCNCC3)c2-c2ccnc(Oc3ccc(Oc4ccccc4)cc3)n2)cc1 | 0.03 | 4.74 | 24.9 | 1.36 | 4.49 | 1.48 | 11.2 | 1.53 | 5.81 | 2.37 | 4.82 | 1.22 | 2.19 | 1.9 | 3.54 | 2.63 | 12.4 | 5.08 | 8.65 | 4.63 |
| Clc1ccc(CNc2nccc(-c3cnn4ncccc34)n2)cc1 | 2.08 | 0.38 | 1.31 | 0.92 | 4.19 | 0.26 | 1.03 | 2.3 | 7.54 | 0.4 | 4.31 | -0.38 | -1.34 | 1.01 | 1.73 | 0.21 | 0.83 | 1.24 | 4.11 | 1.12 |
| COc1cc(Nc2ncc(-c3ccccc3)o2)cc(OC)c1OC | -0.87 | -0.33 | -0.26 | -0.31 | 1.1 | -1.34 | 2.43 | -0.81 | -4.38 | -1 | 1.46 | 0.32 | 0.77 | -0.7 | -0.9 | 0.3 | 2.2 | -0.66 | -1.47 | -0.6 |
